# According to publication PMC13423814:
# Assays:
# [1] = biological target: 26S proteasome non-ATPase regulatory subunit 5 (UniProt Q16401)
# Histone H2B type 1-L = Histone H2B type 1-L (UniProt Q99880)
# [2] = biological target: Large ribosomal subunit protein eL28 (UniProt P46779)
# Twinfilin-1 = Twinfilin-1 (UniProt Q12792)
# [3] = biological target: Heterochromatin protein 1-binding protein 3 (UniProt Q5SSJ5)
# Chain of Histone H2A.V, Q71UI9 (Q71UI9 whole entry): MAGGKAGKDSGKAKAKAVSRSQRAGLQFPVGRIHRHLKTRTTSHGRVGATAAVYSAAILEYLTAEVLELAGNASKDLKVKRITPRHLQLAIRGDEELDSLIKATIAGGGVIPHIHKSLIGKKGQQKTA
# Chain of 26S proteasome regulatory subunit 4, P62191 (P62191 whole entry): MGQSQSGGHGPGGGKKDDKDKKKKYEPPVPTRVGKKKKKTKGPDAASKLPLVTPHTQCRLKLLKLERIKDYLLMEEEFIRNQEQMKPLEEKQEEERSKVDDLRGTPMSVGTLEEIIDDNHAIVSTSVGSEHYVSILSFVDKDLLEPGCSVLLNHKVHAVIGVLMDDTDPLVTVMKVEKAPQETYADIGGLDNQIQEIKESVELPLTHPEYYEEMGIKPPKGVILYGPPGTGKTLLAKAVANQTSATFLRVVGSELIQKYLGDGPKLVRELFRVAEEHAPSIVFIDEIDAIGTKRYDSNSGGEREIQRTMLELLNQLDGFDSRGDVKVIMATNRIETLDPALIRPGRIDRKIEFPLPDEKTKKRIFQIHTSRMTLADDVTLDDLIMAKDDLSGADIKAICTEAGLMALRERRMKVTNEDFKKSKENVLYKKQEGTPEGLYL
# Chain of 26S proteasome non-ATPase regulatory subunit 5 (Q16401 whole entry): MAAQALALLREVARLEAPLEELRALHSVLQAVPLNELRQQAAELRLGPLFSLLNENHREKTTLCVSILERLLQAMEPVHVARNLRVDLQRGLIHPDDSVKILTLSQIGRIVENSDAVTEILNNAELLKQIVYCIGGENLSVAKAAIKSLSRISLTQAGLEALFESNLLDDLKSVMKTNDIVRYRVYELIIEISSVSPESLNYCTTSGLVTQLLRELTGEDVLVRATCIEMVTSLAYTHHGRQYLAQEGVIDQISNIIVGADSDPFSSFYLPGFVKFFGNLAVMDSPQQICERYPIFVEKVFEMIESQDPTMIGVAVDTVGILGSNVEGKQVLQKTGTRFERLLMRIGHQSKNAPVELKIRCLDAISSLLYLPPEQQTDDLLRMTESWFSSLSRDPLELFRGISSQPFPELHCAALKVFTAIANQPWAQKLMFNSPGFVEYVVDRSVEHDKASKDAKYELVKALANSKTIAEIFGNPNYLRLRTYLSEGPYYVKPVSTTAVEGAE
substance,measurement,setting,value
"26S proteasome regulatory subunit 4, P62191",listed as a hit,[1],yes
"Histone H2A.V, Q71UI9",listed as a hit,Histone H2B type 1-L,yes
"Calmodulin-3, P0DP25",listed as a hit,[2],yes
"Actin, cytoplasmic 1, P60709",listed as a hit,Twinfilin-1,yes
"Histone H4, P62805",listed as a hit,[3],yes
